# Test results as given in the supplement of paper PMC3334620.
# Over roughly 33,000 sequences, “E-score (-0.5 to 0.5)” has its median near -0.035; the highest 2% begin near 0.34. The full list was thinned out, with the highest values kept by preference.
# Target: T1, Mot3 (UniProt P54785)
# T1 sequence: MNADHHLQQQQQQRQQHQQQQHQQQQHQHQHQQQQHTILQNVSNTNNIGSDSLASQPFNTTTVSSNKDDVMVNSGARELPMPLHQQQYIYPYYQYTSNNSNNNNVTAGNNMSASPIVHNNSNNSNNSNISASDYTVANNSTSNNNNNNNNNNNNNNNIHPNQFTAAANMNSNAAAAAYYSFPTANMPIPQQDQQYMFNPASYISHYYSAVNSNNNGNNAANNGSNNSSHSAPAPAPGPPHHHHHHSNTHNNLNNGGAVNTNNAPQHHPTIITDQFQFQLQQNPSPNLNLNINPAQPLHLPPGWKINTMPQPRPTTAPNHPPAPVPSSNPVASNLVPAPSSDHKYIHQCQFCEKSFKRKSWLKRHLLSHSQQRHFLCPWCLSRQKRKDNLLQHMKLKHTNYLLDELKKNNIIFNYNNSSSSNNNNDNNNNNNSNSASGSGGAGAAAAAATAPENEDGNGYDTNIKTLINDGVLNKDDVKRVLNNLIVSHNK
# Assay: PBM E-score (8-mer binding enrichment) (E-score (-0.5 to 0.5)); higher = stronger / more preferred TF binding
# Conditions: protein concentration: 200 nM; construct: GST-full length
# Method: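 Universal 'all 10-mer' protein binding microarrays (Agilent AMADID 015681) probed with GST-tagged S. cerevisiae TFs (full-length or DBD) made by in vitro transcription/translation (PURExpress), about 100-200 nM. Bound TF was detected with fluorescent anti-GST. Each ungapped 8-mer (which stands for itself and its reverse complement) is scored by the PBM enrichment score (E-score), a modified Wilcoxon-Mann-Whitney statistic from -0.5 to +0.5, computed with the Universal PBM Analysis Suite. Scale: above 0.35 generally sequence-specific binding.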
row,Sequence,PBM E-score
1,TCTCAGAA,-0.0878
2,CATGTTAA,0.411
3,CAGGAACG,0.466
4,AGAGGCAT,-0.0714
5,GACATGGA,0.167
6,CTCTGTAA,0.133
7,CCACACCG,-0.0267
8,GAAGGAAA,0.454
9,GATTACAA,0.359
10,CACTGGTA,-0.00383
11,AGGGTCCG,-0.269
12,CGCGTTAG,0.187
13,CATGTAGG,0.374
14,ACAACTAA,0.183
15,ATTGCCTC,0.331
16,GGAGGCAA,0.437
17,GGCCCAGA,-0.411
18,GGAAGTAC,-0.139
19,AGTCACCG,0.0455
20,CTGCAACA,0.0762
21,ACCTTCCT,0.0149
22,CTGTAATC,0.111
23,ATATTAAA,0.184
24,AATCTCTA,-0.0669
25,AACATGCT,0.308
26,AAGCGTAA,0.0617

row,Sequence,PBM E-score
1,AATGTTAA,0.279
2,GCTAGGTA,-0.0278
3,ATGTAAGG,0.298
4,GGAAGGCA,0.482
5,CCAGGGTA,-0.153
6,GCAGACAC,-0.00428
7,CACATGAA,0.185
8,AGTGCCTG,0.49
9,GTTACACA,0.357
10,CTAGACTA,-0.24
11,AAAGTGTC,0.0356
12,ACATGTCT,0.235
13,GGACGCTA,-0.206
14,GGTGCTAA,-0.0828
15,AGGTTCAT,-0.0206
16,ATACGGTC,-0.061
17,GAAATGTA,0.0874
18,GGGCAAGA,0.0525
19,GTGATCGA,0.11
20,ATCAAAAC,-0.118
21,TCCAGGAA,0.316
22,CCCACTGC,-0.32
23,GTGTAAGA,0.312
24,GGGCGTGA,-0.066
25,ATACACCA,0.129
26,GACACGGA,0.22

row,Sequence,PBM E-score
1,ACAGTGGG,-0.0834
2,AAAACATG,0.351
3,GGCACGAA,0.271
4,ACCTCATG,-0.175
5,ATACACAC,0.326
6,ACCCAGCC,-0.259
7,AATGTAAG,0.201
8,AGATTACA,0.354
9,ACGGCGTG,0.0736
10,CTCCCTTA,-0.018
11,ATTACGTC,0.269
12,TTCAGGAA,0.337
13,ATGGCCAT,-0.171
14,TTGCCCAA,0.111
15,GGGAACCC,-0.279
16,AACACAGC,0.268
17,AAGCAACG,0.0783
18,ATTACAAT,0.299
19,ATTTACTC,0.159
20,TACAGGTA,0.393
21,ACCAGGCA,0.446
22,TATACACA,0.364
23,ACAACGAT,0.155
24,AGAGGCGA,-0.227
25,ATGCTTAG,0.0516
26,ACTTACAT,0.311

row,Sequence,PBM E-score
1,CGCGCGTC,0.0273
2,ACGTCTCT,0.0141
3,GGCACGAC,0.36
4,ATTGCCGA,-0.0541
5,TAAACATA,0.284
6,CTTTTTAC,0.21
7,AAAAGGCA,0.478
8,AAGGCAGA,0.0903
9,AAATGGGG,-0.133
10,CAGACAAC,0.00587
11,CTCGAAAA,-0.084
12,AGAACTAT,-0.0425
13,AGCGCTAG,-0.115
14,CTAGGATC,-0.0652
15,CAATTACC,0.12
16,ACAAGGCT,0.111
17,TAGGTACA,0.36
18,GTTGTTAA,0.275
19,GACTTAGA,-0.164
20,GATAGGCC,0.0586
21,GGAGGCAC,0.474
22,AAACATGT,0.374
23,TTCCTAAA,0.408
24,TGAGGCCA,0.0399
25,CAAAGCAG,0.05
26,CAGGTAAG,0.271

row,Sequence,PBM E-score
1,CCACGATC,0.0336
2,GTTGTAAA,0.31
3,ACACATGG,0.144
4,CATTCTCA,0.0726
5,AATAGACG,-0.138
6,CCCGTGTC,0.082
7,CCCATGTA,0.377
8,TAAAACGA,0.0299
9,CGTGTACC,0.277
10,CGTGCTTC,0.0855
11,AGGGCATC,-0.163
12,AGATTACC,0.157
13,GAAGGGTA,0.0495
14,CGGCTTCA,-0.131
15,AGTAGGCG,0.0255
16,TCCTGTAA,0.338
17,AATTTCCT,0.364
18,AAAAGGCG,0.278
19,CGGCAACA,0.0868
20,ACATGTAG,0.388
21,CTCGATAC,0.24
22,GAGGCAAA,0.328
23,AGCTAACC,-0.152
24,ATAGGTGC,0.24
25,GTCCTCCA,-0.175
26,CAGCCTGC,-0.106

row,Sequence,PBM E-score
1,ACGTTAAC,0.25
2,GATGTCGA,0.215
3,ACCCTTTA,0.167
4,GACAACAC,0.261
5,GCCGTGCC,0.346
6,CCTCTTCA,-0.171
7,GTGTATAA,0.343
8,CAATTACG,0.26
9,GTACACAA,0.323
10,CTACATGA,0.361
11,GTAAGTAA,0.169
12,TCGTGCCA,-0.155
13,GGGTAAAC,-0.0508
14,ATGTACAC,0.338
15,CCGGCGAG,-0.369
16,AATTAAAT,0.124
17,CTAACATA,0.156
18,CCAAGGCG,-0.0205
19,AGGTACAG,0.332
20,AGCAGAAT,0.059
21,AGTGGCCA,-0.158
22,AAGCACAT,0.0905
23,ATAGGTGA,-0.0643
24,CCTTCAGA,-0.0591
25,TTCGCAAA,0.0552
26,TTCGGCAA,0.0952

row,Sequence,PBM E-score
1,GAATGTAA,0.295
2,AACACACG,0.266
3,CAGTGCGC,-0.292
4,CTAAGGCC,-0.0134
5,CTTAAAGC,0.00562
6,AGGAAATG,0.262
7,CAAAGGCA,0.479
8,GTTTTACA,0.371
9,CGGTCTCC,-0.283
10,AGGAAACG,0.339
11,AGGCACAG,0.491
12,CCAGGGGA,-0.363
13,ACCGGTAT,-0.135
14,AAAGGTAC,0.42
15,ATAGGCTA,0.0381
16,TATGTTAA,0.396
17,CAAACGTG,0.0815
18,GACCAATC,-0.039
19,CGGGGGGC,-0.295
20,CGCAGGTC,0.0458
21,GCGGTAAC,0.063
